Test [1] can be described thus: drug combination growth inhibition, ovarian cancer – cell-based, oncology-focused library, rucaparib conditional, profiling panel (AID 1508598). The following applies: patient-derived ovarian cancer cells, CellTiter-Glo viability, 144 h, stronger effect = lower value.
Test [2] in a line: viability loss with induced miR-34 in A549 – imaging, A549 dox-inducible miR-34, nuclei and caspase counts, primary screen (AID 1347080;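 active = compounds whose cell count with miR-34 switched on is under 0.7 times the count with it off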). The following applies: A549 miR-34 inducible, Hoechst nuclei count, 48 h.
A short description of test [3]: MELAS cybrid and Rieske KO viability enhancers – cell-based, MELAS cybrids, Rieske KO mouse fibroblasts, CellTiter-Glo, primary screen (AID 1508586;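 active = mean z-score across replicates of 1.96 or higher in either the MELAS or the Rieske mutant cell line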;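 note: z relative to plate mean and SD of compound and empty wells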). The following applies: low glucose. In general terms: In ATP-based viability assays light output follows the ATP content of the culture.
Setting [4] is: at 1.25 µM, OCI-C5x cells, with rucaparib 10 µM, 100% = cells with rucaparib alone.
Where [5] appears, read: at 1.25 µM, OCI-C5x cells, without rucaparib.
[6] abbreviates: at 1.25 µM, OCI-P5x cells, with rucaparib 20 µM, 100% = cells with rucaparib alone.
The mark [7] stands for this setting: at 1.25 µM, OCI-P5x cells, without rucaparib.
Setting [8] is: at 5 µM, OCI-C5x cells, with rucaparib 10 µM, 100% = cells with rucaparib alone.
Setting [9] is: at 5 µM, OCI-C5x cells, without rucaparib.
Setting [10] is: at 5 µM, OCI-P5x cells, with rucaparib 20 µM, 100% = cells with rucaparib alone.
The mark [11] stands for this setting: at 5 µM, OCI-P5x cells, without rucaparib.
[12] abbreviates: stronger effect = lower value, cell number ratio, induced over uninduced.
Setting [13] is: measured here: relative caspase fold change +Dox/-Dox.
Setting [14] is: measured here: total cells with miR-34 induction, stronger effect = lower value.
Where [15] appears, read: measured here: total cells without miR-34 induction.
Setting [16] is: MELAS cybrid survival, CellTiter-Glo 48 h, stronger effect = higher value.
Setting [17] is: Rieske KO mouse fibroblast survival, CellTiter-Glo 72 h.
[18] abbreviates: at 0.000305 µM, OCI-C5x cells, with rucaparib 10 µM, 100% = cells with rucaparib alone.
The mark [19] stands for this setting: at 0.000305 µM, OCI-C5x cells, without rucaparib.
The mark [20] stands for this setting: at 0.000305 µM, OCI-P5x cells, with rucaparib 20 µM, 100% = cells with rucaparib alone.
[21] abbreviates: at 0.000305 µM, OCI-P5x cells, without rucaparib.
Setting [22] is: at 0.00122 µM, OCI-C5x cells, with rucaparib 10 µM, 100% = cells with rucaparib alone.
The mark [23] stands for this setting: at 0.00122 µM, OCI-C5x cells, without rucaparib.
Where [24] appears, read: at 0.00122 µM, OCI-P5x cells, with rucaparib 20 µM, 100% = cells with rucaparib alone.
The mark [25] stands for this setting: at 0.00122 µM, OCI-P5x cells, without rucaparib.
The mark [26] stands for this setting: at 0.00488 µM, OCI-C5x cells, with rucaparib 10 µM, 100% = cells with rucaparib alone.
[27] abbreviates: at 0.00488 µM, OCI-C5x cells, without rucaparib.
[28] abbreviates: at 0.00488 µM, OCI-P5x cells, with rucaparib 20 µM, 100% = cells with rucaparib alone.
Where [29] appears, read: at 0.00488 µM, OCI-P5x cells, without rucaparib.
The mark [30] stands for this setting: at 0.0195 µM, OCI-C5x cells, with rucaparib 10 µM, 100% = cells with rucaparib alone.
The mark [31] stands for this setting: at 0.0195 µM, OCI-C5x cells, without rucaparib.
Where [32] appears, read: at 0.0195 µM, OCI-P5x cells, with rucaparib 20 µM, 100% = cells with rucaparib alone.
Setting [33] is: at 0.0195 µM, OCI-P5x cells, without rucaparib.
Where [34] appears, read: at 0.0781 µM, OCI-C5x cells, with rucaparib 10 µM, 100% = cells with rucaparib alone.
Where [35] appears, read: at 0.0781 µM, OCI-C5x cells, without rucaparib.
Where [36] appears, read: at 0.0781 µM, OCI-P5x cells, with rucaparib 20 µM, 100% = cells with rucaparib alone.
Setting [37] is: at 0.0781 µM, OCI-P5x cells, without rucaparib.
[38] abbreviates: at 0.313 µM, OCI-C5x cells, with rucaparib 10 µM, 100% = cells with rucaparib alone.
[39] abbreviates: at 0.313 µM, OCI-C5x cells, without rucaparib.
[40] abbreviates: at 0.313 µM, OCI-P5x cells, with rucaparib 20 µM, 100% = cells with rucaparib alone.
The mark [41] stands for this setting: at 0.313 µM, OCI-P5x cells, without rucaparib.

The source made the active and inactive calls.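 Rule for the calls, unless noted: active = normalized viability below 100% at a tested concentration; inactive = the rest.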

As to `Cc1cc(C)c(-c2csc(NC(=O)c3ccccc3)n2)c(C)c1`, the viability (commonly a read-out of living cells in per cent, often relative to untreated cells) was 113% (inactive) in test [1] (setting [4]); 104% (inactive) in test [1] (setting [5]); 103% (inactive) in test [1] (setting [6]); 100% (active) in test [1] (setting [7]); 99.6% (active) in test [1] (setting [8]); 113% (inactive) in test [1] (setting [9]). In addition, the viability is 86.6% (active) in test [1] (setting [10]) and 95.6% (active) in test [1] (setting [11]).
As for `Cc1cc(C)c(S(=O)(=O)n2cc(C)cc2C)c(C)c1`, the fold change was 0.922 (inactive) in test [2] (setting [12]) and 0.448 in test [2] (setting [13]). Also, the cell count was found to be 7540 in test [2] (setting [14]) and 8180 in test [2] (setting [15]). Also, the z-score in test [3] (setting [16]) was -0.318 (inactive); in test [3] (setting [17]), 0.313. The viability in test [1] (setting [18]) was 109% (inactive); in test [1] (setting [19]), 106% (inactive); in test [1] (setting [20]), 102% (inactive); in test [1] (setting [21]) it was 104% (inactive); in test [1] (setting [22]), 121% (inactive); in test [1] (setting [23]), 104% (inactive). Further, the viability is 97.6% (active) in test [1] (setting [24]); 96% (active) in test [1] (setting [25]); 116% (inactive) in test [1] (setting [26]); 101% (inactive) in test [1] (setting [27]); 106% (inactive) in test [1] (setting [28]); 101% (inactive) in test [1] (setting [29]). Moreover, the viability in test [1] (setting [30]) is 112% (inactive); in test [1] (setting [31]), 94% (active); in test [1] (setting [32]), 105% (inactive); in test [1] (setting [33]), 97.2% (active); in test [1] (setting [34]), 128% (inactive); in test [1] (setting [35]), 102% (inactive). The viability was 99.3% (active) in test [1] (setting [36]); 97.7% (active) in test [1] (setting [37]); 122% (inactive) in test [1] (setting [38]); 109% (inactive) in test [1] (setting [39]); 101% (inactive) in test [1] (setting [40]); 98.8% (active) in test [1] (setting [41]). The viability in test [1] (setting [4]) was 113% (inactive); in test [1] (setting [5]) it was 94.4% (active); in test [1] (setting [6]), 106% (inactive); in test [1] (setting [7]), 102% (inactive); in test [1] (setting [8]), 122% (inactive); in test [1] (setting [9]), 110% (inactive). The viability was 101% (inactive) in test [1] (setting [10]) and 102% (inactive) in test [1] (setting [11]).
Consider `C[C@]12CC[C@H]3c4ccc(O)cc4CC[C@H]3[C@@H]1CCC2=O`, for which the fold change in test [2] (setting [12]) was 0.911 (inactive); in test [2] (setting [13]), 1.15. In addition, the cell count amounted to 7600 in test [2] (setting [14]) and 8340 in test [2] (setting [15]). For the same molecule, the z-score in test [3] (setting [16]) was -0.223 (inactive); in test [3] (setting [17]) it was 0.742. In addition, the viability in test [1] (setting [18]) is 108% (inactive); in test [1] (setting [19]), 116% (inactive); in test [1] (setting [20]), 102% (inactive); in test [1] (setting [21]), 111% (inactive); in test [1] (setting [22]), 112% (inactive); in test [1] (setting [23]), 117% (inactive). Moreover, the viability in test [1] (setting [24]) was 101% (inactive); in test [1] (setting [25]), 106% (inactive); in test [1] (setting [26]), 115% (inactive); in test [1] (setting [27]), 120% (inactive); in test [1] (setting [28]), 99.5% (active); in test [1] (setting [29]) it was 100% (inactive). Besides, the viability in test [1] (setting [30]) is 114% (inactive); in test [1] (setting [31]), 108% (inactive); in test [1] (setting [32]), 96.5% (active); in test [1] (setting [33]), 96.2% (active); in test [1] (setting [34]), 115% (inactive); in test [1] (setting [35]) it was 99.8% (active). In addition, the viability was 96.1% (active) in test [1] (setting [36]); 66% (active) in test [1] (setting [37]); 81.6% (active) in test [1] (setting [38]); 57.7% (active) in test [1] (setting [39]); 80.9% (active) in test [1] (setting [40]); 42.9% (active) in test [1] (setting [41]). The viability in test [1] (setting [4]) is 78% (active); in test [1] (setting [5]) it was 63.5% (active); in test [1] (setting [6]), 65% (active); in test [1] (setting [7]), 29.9% (active); in test [1] (setting [8]), 36.6% (active); in test [1] (setting [9]), 23.7% (active). In addition, the results for the viability in test [1] (setting [10]) and in test [1] (setting [11]) were 43.7% (active) and 13.5% (active), respectively.
Turning to `Cc1onc(-c2c(Cl)cccc2Cl)c1C(=O)NC1C(=O)N2C1SC(C)(C)C2C(=O)O` (stereo not given), the fold change in test [2] (setting [12]) is 0.869 (inactive); in test [2] (setting [13]) it was 0.56. The figures for the cell count in test [2] (setting [14]) and in test [2] (setting [15]) were 8500 and 9780, respectively. Further, the figures for the z-score in test [3] (setting [16]) and in test [3] (setting [17]) were -0.165 (inactive) and -0.146, respectively.
For the molecule `Cc1cncc(CN2CCC(=C3c4ccc(Cl)cc4CCc4cccnc43)CC2)c1`, the fold change in test [2] (setting [12]) was 1.04 (inactive); in test [2] (setting [13]), 0.52. Besides, the values for the cell count in test [2] (setting [14]) and in test [2] (setting [15]) were 6230 and 6000, respectively. The figures for the z-score in test [3] (setting [16]) and in test [3] (setting [17]) were -0.369 (inactive) and -0.161, respectively.
As for `CN(C)CCSSCCNC(=O)C1CCN(C(=O)CSc2ccc(Cl)cc2)CC1`, the fold change was 0.922 (inactive) in test [2] (setting [12]) and 0.314 in test [2] (setting [13]). Besides, the cell count stood at 7870 in test [2] (setting [14]) and 8530 in test [2] (setting [15]). Further, the z-score in test [3] (setting [16]) is -0.0132 (inactive); in test [3] (setting [17]) it was 1. The viability is 118% (inactive) in test [1] (setting [18]); 110% (inactive) in test [1] (setting [19]); 103% (inactive) in test [1] (setting [20]); 95.4% (active) in test [1] (setting [21]); 117% (inactive) in test [1] (setting [22]); 112% (inactive) in test [1] (setting [23]). In addition, the viability is 102% (inactive) in test [1] (setting [24]); 101% (inactive) in test [1] (setting [25]); 126% (inactive) in test [1] (setting [26]); 112% (inactive) in test [1] (setting [27]); 109% (inactive) in test [1] (setting [28]); 103% (inactive) in test [1] (setting [29]). Moreover, the viability in test [1] (setting [30]) is 122% (inactive); in test [1] (setting [31]), 105% (inactive); in test [1] (setting [32]), 106% (inactive); in test [1] (setting [33]) it was 100% (active); in test [1] (setting [34]), 129% (inactive); in test [1] (setting [35]) it was 112% (inactive). The viability in test [1] (setting [36]) is 103% (inactive); in test [1] (setting [37]), 95.1% (active); in test [1] (setting [38]) it was 124% (inactive); in test [1] (setting [39]) it was 91.9% (active); in test [1] (setting [40]), 98.4% (active); in test [1] (setting [41]), 89.4% (active). Further, the viability in test [1] (setting [4]) was 120% (inactive); in test [1] (setting [5]), 112% (inactive); in test [1] (setting [6]) it was 93.2% (active); in test [1] (setting [7]), 90.1% (active); in test [1] (setting [8]), 137% (inactive); in test [1] (setting [9]), 140% (inactive). For the same molecule, the viability in test [1] (setting [10]) is 88.3% (active); in test [1] (setting [11]), 87.3% (active).
`CC1COCCN1c1cc(C2(S(C)(=O)=O)CC2)nc(-c2cccc3[nH]ccc23)n1` (stereo not given): the fold change in test [2] (setting [12]) is 0.703 (inactive); in test [2] (setting [13]), 2.27. Moreover, the cell count in test [2] (setting [14]) was found to be 1950; in test [2] (setting [15]), 2770. Also, the z-score was 2.53 (active) in test [3] (setting [16]) and -0.319 in test [3] (setting [17]).

These data come from PubChem BioAssay.
